High-throughput results deposited in PubChem BioAssay by National Center for Advancing Translational Sciences (NCATS).
Giardia FBPA inh – blocks Giardia fructose-bisphosphate aldolase activity. actives 0.71% (n = 290,000). AID 2451. Potency, µM (series often up to 59.6 µM), inactives show at the top dose activity, negative = inhibition, hits mostly inhibitors. purified Giardia FBPA. A8B2U2; further: potency means the concentration at half of the fitted maximal effect; nearly all actives have a fitted effect of over 55% in size
Target sequence (A8B2U2 whole entry, looked up): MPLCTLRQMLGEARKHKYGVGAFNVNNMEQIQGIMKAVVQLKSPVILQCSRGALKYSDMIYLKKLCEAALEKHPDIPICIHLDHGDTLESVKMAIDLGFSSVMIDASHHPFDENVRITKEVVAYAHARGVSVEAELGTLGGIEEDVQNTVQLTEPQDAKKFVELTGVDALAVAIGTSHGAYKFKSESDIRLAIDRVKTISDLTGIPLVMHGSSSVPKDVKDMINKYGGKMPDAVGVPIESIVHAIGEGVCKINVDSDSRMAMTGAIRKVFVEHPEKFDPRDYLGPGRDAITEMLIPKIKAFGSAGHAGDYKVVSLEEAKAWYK
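Giardia FBPA (40 nM reagent) was preincubated 10 min at RT with compound (up to 57.5 uM final), then substrate plus GAPDH/TPI/NAD/arsenate coupling system with diaphorase/resazurin was added; resorufin fluorescence (525/598 nm) was read after 20 min.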
FMDV inh – blocks foot and mouth disease virus. actives 1.2% (n = 410,000). FMDV antiviral cell-based qHTS. Potency, µM (titrated, usually from 57.9 µM), inactives show top-dose activity change, negative = inhibition, most hits filed as inhibitors. AID 1159524; calls by dose curve; tested in HEK293T cells; further: read-out not given here; potency means the concentration at half of the fitted maximal effect; nearly all actives have a fitted effect of over 45% in size
HCMV antiviral – inhibitors of human cytomegalovirus | actives 4.5% (n = 410,000) | AID 1259415 | HFF cells, HCMV-luciferase reporter, 72 h; hits give low values | activity change, negative = inhibition, % at 57.5 µM; in the data active means activity change below about -60%; inconclusive means no clear call, values can overlap the other calls; inactive means above about -39%
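After 16 h attachment at 37C, HFF cells received test compound and HCMV-luciferase (1 PFU/cell); reporter luminescence read 72 h later, data normalized against buffer-only and known inhibitor Salinomycin.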
Tb PYK inh – inhibitors of Trypanosoma brucei pyruvate kinase. TbPYK enzyme, Kinase-Glo Plus ATP luminescence, 45 min. Potency, µM (series often up to 76.8 µM), inactives show at the highest dose activity, negative = inhibition, hits mostly inhibitors. actives 0.12% (n = 410,000). Q57TT1. AID 624173; further: potency means the concentration at half of the fitted maximal effect; nearly all actives have a fitted effect of over 50% in size
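ADP (130 uM final) triggers the TbPYK reaction after compound addition; incubation is 45 min at room temperature. Kinase-Glo Plus is then added and luminescence imaged. Normalized data are fitted to concentration-effect curves.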
Sm TGR inh – blocks Schistosoma mansoni thioredoxin glutathione reductase; Q962Y6; purified TGR, DTNB reduction, TNB absorbance 405 nm; Potency, µM (doses to about 114 µM), without a hit: at the top dose activity change, negative = inhibition, actives largely listed as inhibitors; actives 3% (n = 360,000); AID 485364; further: potency means the concentration at half of the fitted maximal effect; nearly all actives have a fitted effect of over 60% in size
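Kinetic colorimetric format: TGR-catalysed, NADPH-driven DTNB reduction monitored via TNB absorbance. Enzyme dispensed at 20 nM; compound exposure 15 min at room temperature before reaction start.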
RE007 growth inh – less growth of the S. pombe RE007 Vpr strain; Potency, µM (doses to about 92.2 µM), without a hit: top-dose activity change, negative = less growth, usual class: inhibitors; actives 0.21% (n = 360,000); S. pombe RE007 Vpr strain, BacTiter-Glo ATP luminescence, 24 h; active means well fitted falling curve with a large enough effect; inconclusive means small, poorly fitted or top-dose-only effect; inactive means no such curve, though single readings can be large or run the other way; further: potency means the concentration at half of the fitted maximal effect; nearly all actives have a fitted effect of over 50% in size
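Fission yeast strain RE007, carrying one chromosomally integrated HIV-1 vpr copy, was seeded at OD 0.01 in PMG+AL medium with 23 nL pinned compound. After 24 h at 30 °C and 99% humidity, viability was read by BacTiter-Glo luminescence.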
Numbers without * were called inactive; ? = inconclusive; nt = no result given; [ ] = dose if it differs, or a comment. Only some compounds are listed: those with a hit (about 7.7% of all), similar ones and a draw of the others. Unless noted, the call rests on the fitted dose curve; in most records, active means well fitted curve in the direction sought with a large enough effect; inconclusive means small, poorly fitted or top-dose-only effect, or another doubt; inactive means no such curve, though single readings can be large; an effect the other way counts as inactive or inconclusive. On the % scale 0 is the no-effect control and ±100 the full control effect.

SMILES	Giardia FBPA inh	FMDV inh	HCMV antiviral	Tb PYK inh	Sm TGR inh	RE007 growth inh
CCc1ccccc1NC(=O)c1ccc2nc(C(C)C)oc2c1	nt	?	2	-1%	-1%	nt
c1cc2c(cc1C1CCCCC1)c1c3n2CCN=C3CCC1	10%	-22%	-12	-8%	7.9µM*	35%
Cc1nn(-c2ccc(F)cc2)c(-n2cccc2)c1C(=O)NCCCN1CCN(c2cccc(Cl)c2)CC1	nt	?	-33	1%	-2%	nt
Cc1cccc(N(C)C(=O)CSc2nc3ncccc3o2)c1	nt	-7%	-23	4%	22%	nt
COc1ccc([C@H]2NC(=O)C[C@H]2C(=O)N2CCOCC2)cc1	nt	nt	-15	nt	nt	nt
CCN(CC)C1CC(=O)N(c2cccc(C)c2)C1=O (stereo unspecified)	-1%	nt	nt	nt	3.5µM*	nt
Cc1nc(NCCO)c2nc(-c3ccccc3)n(CCCN(C)C)c2n1	0%	nt	nt	nt	nt	nt
Cc1ccc2nc(-c3ccccc3)nn2c1	nt	11µM*	14	?	nt	?
O=C(c1noc2c1CCCC2)N1CCc2c([nH]c3ccccc23)C1c1ccccn1 (stereo unspecified)	-7%	6%	-62*	-13%	-14%	4%
CCCCNC(=O)C1(C)CCCCN1C(=O)C1(c2ccc(Cl)cc2)CCCC1 (stereo unspecified)	nt	nt	-34	nt	nt	nt
COc1ccc(OC)c(-c2csc(N(CC3CCCO3)C(=O)C3CCCCC3)n2)c1 (stereo unspecified)	-9%	3%	-72*	-22%	18%	-15%
CC1(C)CC(=O)c2cc(C(=O)N3CCCC(C)(C)C3)c(=O)n(-c3ccccc3)c2C1	0%	17%	-77*	-11%	-1%	22%
CCOC(=O)c1ccc(N2C(=O)C3CCOc4ccccc4C32)cc1 (stereo unspecified)	nt	-16%	-79*	3%	-7%	2%
O=C(NC1CCN(S(=O)(=O)c2cccc([N+](=O)[O-])c2)CC1)C1CCCCC1	6%	0%	10	1%	-8%	0%
COc1ccc(C2NC(=S)N3C(c4ccc(OC)c(OC)c4)NC(=S)N23)cc1OC (stereo unspecified)	nt	nt	nt	-5%	nt	nt
CCc1ccc(CN2CCC(n3nccc3NC(=O)c3ccccc3Cl)CC2)cc1	nt	32µM*	-10	7%	0%	-1%
Cc1c(N=Cc2c(O)n(CCc3ccc(F)cc3)c(=O)[nH]c2=O)c(=O)n(-c2ccccc2)n1C	8%	nt	-71*	-7%	-4%	-1%
COc1ccc(Cl)cc1NC(=O)c1cc2nc(-c3ccc4c(c3)OCO4)cc(C(F)(F)F)n2n1	nt	-9%	1	2%	2%	nt
COC(=O)[C@@H]1[C@@H](CO)[C@@H]2Cn3c(ccc(Br)c3=O)[C@H]1N2CCc1ccccc1	nt	nt	12	nt	nt	nt
Cc1ccc(S(=O)(=O)C(CNS(=O)(=O)c2cc(F)ccc2F)c2cccs2)cc1 (stereo unspecified)	nt	26%	?	0%	?	nt
COc1cc(NC(=O)c2cc3ccccc3cc2O)c(OC)cc1Cl	-14%	13µM*	-101*	-8%	-13%	-3%
CCN1/C(=C/C=C/C=C/c2sc3ccccc3[n+]2CC)Sc2ccccc21	?	nt	nt	?	50µM*	nt
COCC1=C2c3ccccc3[C@@H]3CNC(=O)C3(C(=O)OC)C[C@@H]2n2c(=O)n(-c3ccccc3)c(=O)n2C1 (stereo partly specified)	4%	nt	nt	nt	nt	nt
CCCCCNC(=O)C1(C)CCc2nc3ccccc3n21 (stereo unspecified)	nt	nt	52	nt	nt	nt
COc1ccc(C(=O)NCCc2sc(-c3ccc(Cl)cc3)nc2C)c(OC)c1	nt	-25%	42	2%	-7%	nt
Cc1ccc2c(c1)CN(CCNC(=O)c1ccc3nc(C)[nH]c3c1)CC(C)O2 (stereo unspecified)	nt	-5%	nt	nt	nt	nt
Cc1ccc(NC(=O)CCS(=O)(=O)c2ccc(Br)cc2)c(C)c1	nt	-8%	?	0%[15.4 µM]	1%	nt
